The source of these data is PubChem BioAssay (NCATS).

“And” between values parts separate entries of the source, which are not always exact repeats. Equal entries are not always repeated.

A short description of the assay: qHTS profiling for inhibitors of Plasmodium falciparum (HB3) proliferation (AID 743324).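 Also: 100% = DMSO vehicle wells and 0% = artemisinin-treated control wells.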 The conditions noted are these: Plasmodium falciparum HB3 blood-stage proliferation; at 28.7 µM (top of the series) unless noted. An excerpt:
Plasmodium falciparum is a virulent malarial parasite that kills 1-2 million people worldwide each year. Transmitted by mosquitoes, the sporozoite form of the parasite enters the blood stream to infect hepatocytes, where they become merozoites that infect red blood cells (erythrocytes). Within erythrocytes, merozoites begin a […] cycle of growth and division, after which the parasite is released to infect new red blood cells. Gametocytes, which form within erythrocytes as well, circulate in the bloodstream and are ingested by the mosquito, thereby completing the life cycle. To profile malarial isolates for differential chemical responses and to identify inhibitors of malarial growth, an assay that measures P. falciparum growth and replication within erythrocytes was employed. This assay uses a DNA binding fluorescent dye (SYBR Green) to detect parasite DNA following cell lysis. Because mature erythrocytes lack DNA, only Plasmodium-derived DNA is detected.
For screening 3 ul culture medium was dispensed into 1536 well black clear bottom plates (Aurora Biotechnologies) using a Multidrop Combi (Thermo Fisher Scientific Inc.), 23 nL compounds in DMSO were added by a pin tool (Kalypsys), and 5 ul of erythrocytes infected with P. falciparum (0.3% parasitemia, 2.5% hematocrit final concentration) were added. The plates were incubated at 37 C in a humidified incubator in 5% CO2 for 72 h, and 2 ul lysis buffer (20 mM Tris HCl, 10 mM EDTA, 0.16% saponin, […]% triton X, 10X SYBR Green I supplied as 10,000X […] by Invitrogen) was added to each well. The plates were mixed for 25 sec with gentle shaking and incubated overnight at room temperature in the dark. The following morning, fluorescence intensity at 485(14) nm excitation and 535(25) nm emission wavelengths was measured on an EnVision (Perkin Elmer) plate reader. Plate reads were normalized relative to the control inhibitor (0.29 uM artemisinin) and vehicle (DMSO) wells present on each plate and then corrected by an algorithm using vehicle-only control plates at the beginning and end of the compound plate stack.
Background: Quantitative high-throughput screening tests each substance at several concentrations.
For `COc1ccc2c3n(c(=NC(=O)c4cccnc4)nc2c1OC)CCN3`, the remaining proliferation (% of control), lower = more inhibition was determined as 1.47%.
To `COCCNCCCn1c(C(=O)CF)c(-c2ccc(C)cc2)c2c(N)ncnc21` belongs 35%.
Turning to `CCC(=O)N[C@H]1CC[C@H](C(=O)N(C)c2ccc(-c3nc4ccccc4o3)cc2)C1`, the remaining proliferation (% of control), lower = more inhibition was 35.8%.
With `CC1(C)SCCN(S(=O)(=O)c2ccc(OCC#CCO)cc2)[C@@H]1C(=O)NO`, the remaining proliferation (% of control), lower = more inhibition came out at 81.4%.
`O=C(C=Cc1ccc(/C=C/C(=O)Nc2ccc(C3=NCCN3)cc2)cc1)Nc1ccc(C2=NCCN2)cc1`: the remaining proliferation (% of control), lower = more inhibition amounted to 10.9%.
To `CC(C)(N)C(=O)N[C@H](COCc1ccccc1)C(=O)N1CCC2(CC1)CN(S(C)(=O)=O)c1ccccc12` belongs 1.31%; to `C[C@]12CC[C@H](O)CC1=CC[C@@H]1[C@H]2CC[C@]2(C)C(c3cccnc3)=CC[C@H]12`, 24.9%; to `NC(=O)c1ccc(-c2nc(-c3ccc4c(c3)OCCO4)c(-c3ccccn3)[nH]2)cc1`, 13.2%.
As for `CCC(C)(C)C(=O)O[C@H]1C[C@@H](C)C=C2C=C[C@H](C)[C@H](CC[C@@H]3C[C@@H](O)CC(=O)O3)[C@H]21`, the remaining proliferation (% of control), lower = more inhibition is 86.8% [at 9.63 µM].
To `CC(C)C[C@H](NC(=O)[C@@H](O)[C@H](N)Cc1ccccc1)C(=O)O` belongs 5.96%.
To `CCOc1cc(C=C2C(=O)N(c3ccccc3)N=C2C)cc(Cl)c1OCC(=O)OC` belongs 102%; to `Cc1cc2c(C(C)C)c(O)c(O)c(C=O)c2c(O)c1-c1c(C)cc2c(C(C)C)c(O)c(O)c(C=O)c2c1O`, -0.222% and 1.83%.
As for `CCOc1ccc(Cc2cc([C@@H]3O[C@H](CO)[C@@H](O)[C@H](O)[C@@H]3O)ccc2Cl)cc1`, the remaining proliferation (% of control), lower = more inhibition came to 112%.
The result for `CNC(=O)c1ccc(C)c(-n2c(C)cc(OCc3ccc(F)cc3F)c(Br)c2=O)c1` reads 52.2%; that for `Cc1c(CN2CCN(C(=O)C(C)C)CC2)sc2c(N3CCOCC3)nc(-c3cnc(N)nc3)nc12`, 8.2%; that for `CS(=O)(=O)c1cccc(CNc2nc(Nc3ccc4c(c3)CCC(=O)N4)ncc2C(F)(F)F)c1`, 101%.
The result for `CC(C)(C)OC(=O)CN(Cc1ccc(Cl)cc1)Cc1ccc([N+](=O)[O-])s1` reads -1.32%.
The result for `O=C(O)[C@@H](c1ccc(OCc2ccc3ccccc3n2)cc1)C1CCCC1` reads 106%; that for `O=C(Nc1cccnc1)N1CCC(Cc2cccc(Oc3ccc(C(F)(F)F)cn3)c2)CC1`, 4.06%.
For `COc1ccc(CC2=NN3C([C@@H](CCc4ccccc4)[C@@H](C)O)=NC(C)C3C(=O)N2)cc1OC` (stereo not given in full), the remaining proliferation (% of control), lower = more inhibition came out at 17.1%.
Consider `Cc1cc(Nc2nc(N[C@@H](C)c3ncc(F)cn3)ncc2Cl)n[nH]1`, for which the remaining proliferation (% of control), lower = more inhibition is 101%.
Turning to `CCCS(=O)(=O)Nc1ccc(F)c(C(=O)c2c[nH]c3ncc(Cl)cc23)c1F`, the remaining proliferation (% of control), lower = more inhibition came to 55.7%.
To `CS(=O)(=O)Oc1ccc2c(NC(N)=O)c(C(=O)c3ccc(Cl)cc3Cl)oc2c1` belongs 94.7%; to `Oc1cccc(-c2nc(N3CCOCC3)c3oc4ncccc4c3n2)c1`, 1.45%.
`CN([C@@H](Cc1ccc(OS(=O)(=O)c2cccc3cnccc23)cc1)C(=O)N1CCN(c2ccccc2)CC1)S(=O)(=O)c1cccc2cnccc12`: the remaining proliferation (% of control), lower = more inhibition was -0.274% and -0.52%.
The result for `CCCS(=O)(=O)Nc1ccc(F)c(C(=O)c2c[nH]c3ncc(-c4ccc(Cl)cc4)cc23)c1F` reads 22.8%.
Regarding `O=C(OCC#CCSc1nnc(-c2ccc3ccccc3c2)o1)c1cc2ccccc2s1`, the remaining proliferation (% of control), lower = more inhibition stood at 125%.
The result for `CC(c1cc2ccccc2s1)N(O)C(N)=O` (stereo not given) reads 109% [at 57.5 µM]; that for `O=c1[nH]c(-c2ccc(C(F)(F)F)cc2)nc2c1CSCC2`, 29.8%; that for `CN(C)c1ccc(C2Nc3ccc4ccccc4c3C3=C2C(=O)CC(C)(C)C3)cc1Br` (stereo not given), 1.79%.
To `O=C(Nc1ccc(F)c(C(F)(F)F)c1)Nc1nnc(-c2ccncc2)s1` belongs 67.6%; to `CN(C)c1ccc(Nc2nc(N)n(C(=O)c3c(F)cccc3F)n2)cc1`, 7.62%.
For `NC(=O)c1ccc(I)c([N+](=O)[O-])c1`, the remaining proliferation (% of control), lower = more inhibition is 77.5%.
The result for `Cc1ccc(NC(=O)c2cccc(C(C)(C)C#N)c2)cc1Nc1ccc2ncn(C)c(=O)c2c1` reads 7.17%; that for `COCC(=O)NCC=Cc1ccc2ncnc(Nc3ccc(Oc4ccc(C)nc4)c(C)c3)c2c1`, 7.14%.
To `COc1cc2nccc(Oc3ccc(NC(=O)NC4CC4)c(Cl)c3)c2cc1C(N)=O` belongs 30.9%; to `Cc1csc(NC(=O)c2sc3nc4c(c(C(F)(F)F)c3c2N)CCC4)n1`, 87.9%; to `COc1cc2c(cc1OC)CN(CCc1ccc(NC(=O)c3cccc4c(=O)c5cccc(OC)c5[nH]c34)cc1)CC2`, -0.901%.
`CCn1c(-c2nonc2N)nc2c(C#CC(C)(C)O)ncc(OC[C@H]3CCCNC3)c21`: the remaining proliferation (% of control), lower = more inhibition was determined as 2.14%.
To `CC[C@@H](C)[C@H](NC(=O)[C@H](CC1CCCCC1)NC(=O)c1ccno1)C(=O)N1CCC2(CCc3ccccc32)CC1` belongs -0.621%.
